Shiga inhibitor: blocks Shiga toxin action in Vero cells; Vero cells, Shiga toxin protein synthesis inhibition reporter; inhibition, % at 38.7 µM; 290,000 compounds, 9.2% hits; AID 2315; in the data active = inhibition mostly above about 28%, no sharp cut-off; inactive = mostly below about 43%; note: 0% is about no effect
Cycloheximide cs: counter-screen for Shiga toxin inhibitors: cycloheximide protein synthesis inhibition; cell reporter, cycloheximide protein synthesis inhibition counterscreen; max response, %; 300,000 compounds, 12% hits; AID 2314; in the data active = max response mostly above about 13%, no sharp cut-off; inactive = mostly below about 14%; note: read at 38.3 µM for the half of the compounds with a filed dose; 0% is about no effect
TbPYK inhibitor: T. brucei pyruvate kinase inhibition. 410,000 compounds, 0.12% hits. Q57TT1. AID 624173. Potency, µM (top dose mostly 76.8 µM), inactives show at the top dose activity, negative = inhibition, most hits filed as inhibitors. TbPYK enzyme, Kinase-Glo Plus ATP luminescence, 45 min; note: potency is the fitted concentration of half-maximal effect; % is set by controls: 0 for no effect and ±100 for the full control effect; nearly all actives have a fitted effect of over 50% in size
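T. brucei PYK with substrate was exposed to pin-transferred compounds across a concentration series, then started with 130 uM ADP (final). After 45 min at room temperature, Kinase-Glo Plus luminescence was read, normalized and curve-fitted.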
LmPK inh: blocks Leishmania mexicana pyruvate kinase activity; Q27686; 290,000 compounds, 0.37% hits; Potency, µM (highest dose often 57.5 µM), without a hit: at the top dose activity change, negative = inhibition, hits mostly inhibitors; AID 1721; purified LmPK, Kinase-Glo ATP luminescence, 1 h; note: potency is the fitted concentration of half-maximal effect; % is set by controls: 0 for no effect and ±100 for the full control effect
Target sequence (Q27686 whole entry, looked up): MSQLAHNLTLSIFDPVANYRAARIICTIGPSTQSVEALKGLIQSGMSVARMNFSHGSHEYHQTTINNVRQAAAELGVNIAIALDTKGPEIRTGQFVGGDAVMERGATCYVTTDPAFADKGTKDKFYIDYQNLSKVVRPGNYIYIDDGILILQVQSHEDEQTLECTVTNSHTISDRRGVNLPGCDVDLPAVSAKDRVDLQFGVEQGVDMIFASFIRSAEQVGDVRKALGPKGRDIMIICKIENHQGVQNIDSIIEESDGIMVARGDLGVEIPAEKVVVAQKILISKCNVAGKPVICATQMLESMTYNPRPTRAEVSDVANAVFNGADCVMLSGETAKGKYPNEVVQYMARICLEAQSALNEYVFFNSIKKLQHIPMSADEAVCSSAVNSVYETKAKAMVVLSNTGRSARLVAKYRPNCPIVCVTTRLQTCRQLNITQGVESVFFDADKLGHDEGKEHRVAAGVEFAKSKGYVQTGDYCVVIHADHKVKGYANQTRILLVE
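Purified LmPK (0.1 nM) with 0.5 mM PEP and 0.1 mM ADP in imidazole buffer pH 7.2 with MgCl2/KCl, 1 h at room temperature. ATP formed was read by luciferase luminescence and normalized to no-enzyme and uninhibited controls.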
FBPA Giardia inh: Giardia lamblia aldolase inhibition | purified Giardia FBPA | 290,000 compounds, 0.71% hits | AID 2451 | Potency, µM (highest dose often 59.6 µM), without a hit: at the top dose activity, negative = inhibition, actives largely listed as inhibitors | A8B2U2; note: potency is the fitted concentration of half-maximal effect; % is set by controls: 0 for no effect and ±100 for the full control effect; nearly all actives have a fitted effect of over 55% in size
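Giardia FBPA (40 nM reagent) was preincubated 10 min at RT with compound (up to 57.5 uM final), then substrate plus GAPDH/TPI/NAD/arsenate coupling system with diaphorase/resazurin was added; resorufin fluorescence (525/598 nm) was read after 20 min.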
Sm TGR block: inhibitors of Schistosoma mansoni thioredoxin glutathione reductase; Q962Y6; purified TGR, DTNB reduction, TNB absorbance 405 nm; Potency, µM (highest dose often 114 µM), for inactives: at the highest dose activity change, negative = inhibition, actives largely listed as inhibitors; 360,000 compounds, 3% hits; AID 485364; note: potency is the fitted concentration of half-maximal effect; % is set by controls: 0 for no effect and ±100 for the full control effect; nearly all actives have a fitted effect of over 60% in size
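TGR 20 nM + NADPH 100 uM (dispensed conc.), cpd preinc 15 min RT; start with NADPH (500 uM addition) then DTNB (15 mM addition). Kinetic TNB absorbance, 405 nm filter. Four-parameter Hill fit across titration.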
Active calls of the source: *; ? = inconclusive; nt = no result given; ! = not confirmed by another sample; [ ] = remark or other dose. The entries come from a sample that favours hits as a whole. Unless noted, calls come from the whole dose curve; as a rule, active = well fitted curve in the direction sought with a large enough effect; inconclusive = small, poorly fitted or top-dose-only effect, or another doubt; inactive = no such curve, though single readings can be large; an effect the other way counts as inactive or inconclusive.

SMILES	Shiga inhibitor	Cycloheximide cs	TbPYK inhibitor	LmPK inh	FBPA Giardia inh	Sm TGR block
O=C(N/N=C\c1cccc(Cl)c1)c1ccc(Cn2cccn2)o1	-18	5	-12%	5%	-7%	3%
Cc1ccc(-n2nc(C)c3c(C(=O)NCc4ccccc4)cc(C4CC4)nc32)cc1	nt	nt	-5%	nt	nt	-2%
CCc1ccc(-n2c(O)c(C=NCCN(CC)CC)c(=O)[nH]c2=O)cc1	-11	-2	-1%	0%	0%	22µM*
COC(=O)[C@@]1(C(C)C)N=C(c2cc(OC)c(OC)c(OC)c2)[C@]2(O1)C(=O)N(C)c1ccc(Cl)cc12	nt	nt	0%	nt	nt	nt
CCOc1ccc2nc(NC(=O)COC)sc2c1	114	34*	0%	0%	-4%	13%
C/C(=N\NC(=O)c1ccncc1)c1cccc(NC(=O)c2ccc(C(C)(C)C)cc2)c1	66*	27*	2%	-1%	nt	-4%
CC(C)C[C@H](NC(=O)OC(C)(C)C)c1nnc(SCc2cccc(F)c2)o1	27*	9	-6%	4%	-15%	11%
CN(C)c1ccc(NC(=O)COC(=O)CNC(=O)c2cccs2)cc1	nt	nt	0%	nt	nt	-16%
COC(=O)c1cccc(-c2ccc(C(c3c(C)[nH][nH]c3=O)c3c(C)[nH][nH]c3=O)o2)c1	21	2	-11%	-4%	14µM*	14µM*
CC(Sc1ccc(S(=O)(=O)N(C)C)cn1)C(=O)NC1CCCC1 (stereo not given)	nt	nt	-4%	nt	nt	5%
O=C(NCCc1ccccc1)c1cnc2sc(N3CCCCCC3)nn2c1=O	nt	nt	-6%	nt	nt	-3%
CC(C)(C)c1cc[n+](C2=C([O-])c3ccccc3C(=O)/C2=N\S(=O)(=O)c2ccccc2)cc1	95*	58*	-1%	-19%	?	-16%
Cc1cccc(/C(N)=N/OC(=O)COc2ccccc2Cl)c1	21*	66*	-9%	-2%	-3%	0%
CN(C)c1ncc2nc(-c3ccccc3)c(=O)n(C[C@H]3CCCO3)c2n1	nt	nt	nt	nt	-20%	nt
CC(=O)Nc1ccc(SCCN2CCN(CCc3ccccc3)CCC2=O)cc1	18	9	nt	nt	-2%	nt
O=C(NC1CC(=O)N(c2ccc(F)cc2)C1)c1cc2ccccc2o1 (stereo not given)	nt	nt	1%	nt	nt	2%
CC(=O)Nc1ccc(C(=O)NC2CCSc3ccccc32)cc1 (stereo not given)	13	14*	-4%	-5%	-5%	-23%
O=C1NC(=O)N(c2ccccc2)C1=O	15	-4	1%	-1%	?	-8%
Oc1oc(-c2cccc3ccccc23)nc1/C=N/c1nccs1	19	2	-12%	3%	-2%	-5%
C/C(=N\Nc1ccccn1)c1ccc2c(c1)OCO2	72*	44*	-12%	3%	-22%	-2%
CC(=O)c1c(C)[nH]c(C(=O)Nc2nc(-c3ccc(-c4ccccc4)cc3)cs2)c1C	64*	11	2%	-3%	-3%	3%
NC(=O)c1ccc(N=Nc2c(O)[nH]c(=O)[nH]c2=O)cc1	2	-1	nt	0%	-9%	-7%
O=c1c(N=Nc2ccc(O)cc2)c(-c2ccccc2)[nH]n1-c1ccc([N+](=O)[O-])cc1	-12	-3	-1%	-4%	13%	12%
COc1ccc(OCCSc2nc(C)c(Cc3ccccc3)c(=O)[nH]2)cc1	-15	-2	-3%	-2%	0%	4%
O=C(O)CCc1ccc(-c2ccccc2)n1NC(=O)c1cccs1	4	-1	-7%	9%	6%	50µM*
SMILES	Shiga inhibitor	Cycloheximide cs	TbPYK inhibitor	LmPK inh	FBPA Giardia inh	Sm TGR block
Cc1nc(N2CCOCC2)c2nc(-c3ccccc3)n(C(C)CN(C)C)c2n1 (stereo not given)	nt	nt	nt	nt	1%	nt
COc1ccc(OCc2csc(N)n2)cc1	86*	36*	3%	4%	5%	0%
C/C(=N\NC(=O)C1COc2ccccc2O1)c1ccccn1 (stereo not given)	24	16*	-3%	-1%	-18%	-5%
O=C(Nc1cccc(S(=O)(=O)N2CCCCCC2)c1)c1ccc2ccccc2n1	3	22*	0%	-5%	-2%	-2%
O=C(O)CCc1ccc(-c2ccc(Br)cc2)o1	39*	9	?	-15%	-1%	7.9µM*
CCN(CC(=O)NCc1ccc(Cl)cc1)C(=O)c1cc2ccccc2o1	49	18	-2%	1%	3%	2%
CCCCCCCCCCCCCCCC(=O)NC(C)C	nt	nt	nt	nt	7%	nt
O=C(Nc1ccc(C(=O)Oc2ccccc2)c(O)c1)c1ccco1	131*	55*	?	-10%	-12%	-2%
O=C(COC(=O)c1ccc(Br)o1)Nc1nc2ccccc2s1	3	1	-3%	3%	-4%	0%
C/C(=N\NC(=O)c1ccoc1C)c1ccc(Br)s1	80*	57*	-7%	-15%	nt	62%
CN(Cc1ccccc1)C(=O)COC(=O)c1ccc2c(c1)OCO2	54*	33*	3%	-3%	6%	-4%
CNc1cncc(-c2ccc(F)cc2F)n1	nt	nt	5%	nt	nt	nt
O=C(C1=C(O)C(=O)N(CCN2CCOCC2)C1c1cccs1)c1cc2ccccc2o1 (stereo not given)	nt	nt	0%	nt	nt	nt
O=C(NC(=S)NC1C2CC3CC(C2)CC1C3)c1ccccc1 (stereo not given)	49*	18*	0%	-7%	nt	?
Cc1ccc(NC(=O)CN2CCOCC2)c(Br)c1	nt	23*	5%	-3%	-5%	-1%
O=C(C1CCN(S(=O)(=O)c2cccs2)CC1)N1CCc2ccccc2C1	32	3	-20%	-3%	-3%	-21%
Cn1c(=NC(=O)c2ccco2)sc2ccccc21	53*	32*	-4%	?	-11%	nt
CC(=O)N[C@@H]1CCSC1=O	nt	nt	-9%[33.2 µM]	nt	5%[21.7 µM]	nt
CCn1nc(C)c2c(-c3ccccc3)cc(=O)n(C(C)C(=O)NCc3ccccc3OC)c21 (stereo not given)	nt	nt	-2%	nt	nt	-2%
Cc1ccc(NC(=O)COC(=O)c2ccc(Cl)nc2)cc1S(=O)(=O)N1CCCCC1	nt	nt	3%	nt	nt	5%
O=C(Nc1ccc2c(c1)CCCN2C(=O)c1cccs1)c1ccccc1	36*	36*	-20%	3%	5%	-2%
CC(=O)c1c(C)oc2c1cc(NS(=O)(=O)c1ccc(Br)cc1)c1ccccc12	nt	nt	18%	nt	nt	6%
CN(C)c1ccc(C(CNC(=O)c2c(F)cccc2Cl)N2CCOCC2)cc1 (stereo not given)	nt	nt	1%	nt	nt	-5%
COc1ccc(OCC(=O)NC2CC(C)(C)NC(C)(C)C2)cc1	59	31*	2%	6%	-5%	-1%
CCOc1ccc(N2C(=O)CC(SCc3nc4ccccc4[nH]3)C2=O)cc1 (stereo not given)	10	8	5%	2%	-17%	45µM*
Cc1ccc(Cl)cc1N1C(=O)CC(Sc2ncccn2)C1=O (stereo not given)	-13	-1	-6%	-1%	0%	25µM*

Compound activity deposited in PubChem by National Center for Advancing Translational Sciences (NCATS).
